Bioassay records: PubChem BioAssay, several laboratories
BoNT A protease: inhibitors of Botulinum neurotoxin A light chain protease; hit rate 0.17% among 360,000; inhibition, % at 10 µM; multiplex microsphere protease substrate cleavage, flow cytometry; AID 588499; also: plate controls were buffer without enzyme for full effect and enzyme alone for no effect
BoNT F protease: BoNT F light chain protease inhibition | Multiplex microsphere protease cleavage assay, flow cytometry | inhibition, % at 10 µM | hit rate 0.22% among 360,000; in the data active = inhibition above about 35%, passing the limit was not always enough; inconclusive = no clear call, values can overlap the other calls; also: plate controls were buffer without enzyme for full effect and enzyme alone for no effect
MazF activator: increases E. coli MazEF RNase cleavage of RNA. P0AE70. FAM/BHQ RNA-DNA oligo cleavage fluorescence, 5 h. activation, % at 20 µM. hit rate 0.32% among 350,000; in the data active = activation above about 50%
Target sequence (P0AE70 whole entry, looked up): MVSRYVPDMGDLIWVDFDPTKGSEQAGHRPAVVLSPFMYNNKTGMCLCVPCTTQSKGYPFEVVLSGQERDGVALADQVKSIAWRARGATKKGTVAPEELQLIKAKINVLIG
Bead autofluor: counter-screen for toxin protease inhibitors: compound fluorescence | compound autofluorescence counterscreen, microsphere flow cytometry; stronger effect = higher value | fluorescence intensity (no concentration beside the values) | hit rate 3.1% among 360,000 | AID 624483; in the data active = fluorescence intensity above about 16000; inconclusive = no clear call, values can overlap the other calls
Anthrax LF prot: anthrax lethal factor protease inhibition | AID 588501 | hit rate 0.12% among 360,000 | inhibition, % at 10 µM | multiplex microsphere protease cleavage assay, LF; also: plate controls were buffer without enzyme for full effect and enzyme alone for no effect
Numbers without * were called inactive; ? = inconclusive; · = not tested or not shown; + = active, no number; ! = not active in a repeat. A selection: hits, their analogues and other compounds. The true share with any hit is near 3.7%. Rule as the data show it, unless noted: active = inhibition above about 30%; inconclusive = no clear call, values can overlap the other calls; inactive = below that.

SMILES | BoNT A protease | BoNT F protease | MazF activator | Bead autofluor | Anthrax LF prot
COc1ccc(N=C2C(=O)Nc3ccccc32)cc1 | 0 | 1 | -2 | 22766* | -2
Cc1ccccc1NC(=O)Nc1nc(C(N)Cc2ccccc2)cs1 (centres undefined) | 0 | -10 | · | 3767 | -1
O=C(NCc1ccc(F)cc1)c1cc(S(=O)(=O)N2CCOCC2)ccc1F | ? | 7 | 7 | 21187* | 0
Clc1ccc(-c2nnc3n2CCCC3)cc1 | 0 | -1 | -2 | 21835* | 1
CCn1c(C)nc2cc(C(=O)NNC(=O)[C@@H](NC(=O)c3cc(OC)cc(OC)c3)C(C)C)ccc21 | 0 | 2 | 4 | 3816 | -2
O=C(CN1C(=O)C2(OCCO2)c2ccccc21)c1ccc(Cl)cc1 | ? | 0 | 0 | 16345* | -3
Cc1ccccc1OCCC(=O)Nc1ccc(S(=O)(=O)N2CCCC2)cc1 | 0 | -6 | -3 | 4140 | -3
O=C(NC12CC3CC(CC(C3)C1)C2)N(Cc1ccccc1)Cc1ccncc1 | 1 | 2 | 3 | 4121 | 0
CCN1C(=O)[C@H]2[C@H]3CN=C(SC)N3[C@@](Cc3ccccc3)(C(=O)OC)[C@H]2C1=O | -1 | -14 | 6 | 3057 | 0
CC1CCC2(CC1)Nc1ccccc1C(=O)N2c1ccccc1 (centres undefined) | 1 | 9 | 1 | 4232 | 1
O=C(NC(=S)Nc1nc(-c2ccc(Br)cc2)cs1)c1cccnc1 | -1 | -2 | -1 | 23721* | -2
CCOC(=O)c1cocc1C(=O)O | 0 | 1 | 1 | 3029 | -7
CCOC(=O)c1cc2c(=O)n3ccccc3nc2n(C(C)C)c1=NC(=O)c1c(-c2c(F)cccc2Cl)noc1C | 71* | 24 | -6 | 2502 | 34*
Cn1c(=O)c2c(nc(N3CCN(c4ccccn4)CC3)n2Cc2ccccc2Cl)n(C)c1=O | ? | 7 | 14 | 21245* | 1
CCOc1ccc(N2CC(C(=O)NCc3nnnn3-c3ccc(C)c(C)c3)CC2=O)cc1 (centres undefined) | 0 | 0 | 2 | 6438 | 1
CCOC(=O)N1CCN(C(=O)COc2cc(=O)n(C)c3ccccc23)CC1 | 3 | 1 | 4 | 14898 | -3
N#Cc1cnc(SCC(=O)Nc2ccccc2C(F)(F)F)nc1N | ? | -4 | -6 | 17110* | 4
Cc1nn(CC(=O)NNC(=O)c2ccc(Br)cc2)c(C)c1[N+](=O)[O-] | 0 | -4 | 5 | 3471 | -7
CSc1ccc(CN2CCC(C)(Oc3ccc(-n4ccnc4)cc3)C2)cc1 (centres undefined) | 0 | -4 | · | 3527 | -3
CCN(CCCNC(=O)C1CCC(=O)N1Cc1ccc(C)cc1)c1cccc(C)c1 (centres undefined) | 0 | 1 | -5 | 3196 | 0
O=C(c1ccco1)N1CCCSC1=Nc1ccccc1 | -1 | -3 | 3 | 21959* | -2
O=C(c1ccncc1)N(Cc1cc2ccccc2[nH]c1=O)C1CCCCC1 | -1 | -1 | -4 | 20954* | -1
CCOc1ccc(C(=O)Nc2c3c(nn2-c2cccc(Cl)c2)CS(=O)C3)cc1 (centres undefined) | -1 | -1 | -3 | 22721* | 0
O=C(c1cncc(Br)c1)N1CCCc2ccccc21 | 1 | 4 | 11 | 3511 | 5
O=C(Nc1ccc2c(c1)nc1n2CCSC1)c1ccccc1 | 0 | 0 | -4 | 21018* | 5
SMILES | BoNT A protease | BoNT F protease | MazF activator | Bead autofluor | Anthrax LF prot
CCC1Nc2ncnc(N3CCc4ccccc4C3)c2N(Cc2ccc(Br)cc2)C1=O (centres undefined) | 0 | -8 | · | 6146 | 3
COCCn1c(Cc2ccccc2)nnc1SCC(=O)NC1CCCCC1 | -1 | -17 | -30 | 3084 | 17
COC(=O)c1cccc(NC(=O)c2ccc(S(=O)(=O)N3CCN(C)CC3)cc2)c1 | -4 | -10 | 4 | 23982* | 0
Cc1cccn2c(=O)c(C=Nc3ccc(Cl)cc3)c(NCCO)nc12 | -2 | -4 | -1 | 21575* | 0
Clc1ccccc1CNCC1CCCO1 (centres undefined) | 0 | 12 | 5 | 2851 | -11
COc1cc(C(=O)NCC(c2ccco2)N2CCOCC2)cc(OC)c1OC (centres undefined) | -3 | -8 | 7 | 6557 | -4
CCN(CC)c1ccc(Nc2nc(N3CCOCC3)c3ccccc3n2)cc1 | 1 | -5 | 5 | 20077* | -4
O=C(Nc1ccc(F)cc1F)Nc1ccc(F)cc1F | -3 | -16 | -8 | 2642 | -4
O=C(NCCC(=O)N(Cc1ccco1)Cc1cccs1)c1ccccc1Cl | 0 | -6 | -2 | 5841 | -3
CCCCC(=O)Nc1ccc(C(=O)Nc2cccnc2)cc1 | -2 | -5 | 4 | 16977* | 2
COc1ccccc1N1CCN(C(=O)C(C)N(c2ccccc2)S(C)(=O)=O)CC1 (centres undefined) | ? | -6 | 4 | 21669* | -1
O=C(CCCN1C(=O)CCC1=O)Nc1ccc(Br)cc1F | 0 | 0 | -2 | 23503* | 0
Cc1ccc(-c2csc(NC(=O)CSc3nc(C)cc(=O)[nH]3)n2)cc1 | · | · | 3 | · | ·
O=C(COc1ccc2c3c(c(=O)oc2c1)CCCC3)NCc1ccncc1 | 10 | 7 | 3 | 2985 | 5
Cc1ccc(C23CC4CC(CC(NC(=O)NC(C)(C)CO)(C4)C2)C3)cc1 | 1 | 2 | 3 | 22797* | 0
O=C(Nc1ccn(Cc2ccccc2F)n1)c1ccc(COc2ccc(Br)cc2)cc1 | ? | -4 | -5 | 24596* | -3
COCCCNC(=O)c1ccc(N2CCCC2)c(NS(=O)(=O)c2ccc(C)cc2)c1 | -3 | -6 | -2 | 24938* | 1
Cc1cc(C(=O)NCc2cccnc2)no1 | 0 | 2 | -1 | 22225* | -3
O=C1c2ccccc2[C@@H]2C[C@H]3O[C@H]3CCN12 | 0 | -7 | 8 | 2919 | -5
CCOc1ccc2c(C)c(C)c(=O)oc2c1OCC | -2 | -3 | 7 | 23673* | -3
O=C(O)CCc1nn2c3ccccc3n(CC(=O)c3ccccc3)c2nc1=O | 1 | 0 | 1 | 22951* | -1
COc1ccc(NC(=O)C(NC(=O)c2ccccc2)C(C)C)cc1 (centres undefined) | 0 | 5 | 5 | 5635 | -6
O=C(O)CCc1nn2c3ccccc3n(CCO)c2nc1=O | -1 | 0 | 5 | 2182 | -2
C#CCNC(=O)C[C@@H]1C[C@@]2(C(=O)OC)CCCCC=C2N(Cc2ccccc2)C1=O | 0 | -1 | · | 6239 | -5
CCC(C)NC(=O)c1c(C)cc(=O)oc1C (centres undefined) | -2 | -1 | -2 | 20515* | 0
O=c1[nH]c(C2CCCN(S(=O)(=O)c3ccccc3)C2)nc2c1nnn2Cc1ccccc1 (centres undefined) | 2 | 2 | -13 | 22466* | -1
